Compound activity as filed in PubChem.
Only a selection was taken, and hits are over-represented in it overall.
Pf Dd2 growth: blocks in vitro growth of P. falciparum Dd2; P. falciparum Dd2 growth, SYBR Green, 72 h; Potency, µM (doses to about 28.9 µM), for inactives: at the top dose activity, negative = inhibition, hits mostly inhibitors; actives 4.3% (n = 120,000); active means well fitted inhibition curve with a large enough effect;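 further: plate controls were DMSO vehicle for no effect and reference drug for full effect; nearly all actives have a fitted effect of over 65% in size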
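Readout: SYBR Green fluorescence, 485 nm excitation, 535 nm emission, after ~16 h lysis at 37C. Before that, Dd2-infected red cells (2.5% hematocrit) grew 72 h with compound, 29 uM top final concentration.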
An asterisk follows results filed as active; i = inactive; ! = not confirmed by another sample; [ ] = remark or other dose. Potency means the concentration at half of the fitted maximal effect.

SMILES	Pf Dd2 growth
Cc1c(F)cccc1NC(=O)N1CCCC(c2noc(COc3ccccc3)n2)C1 (stereo not drawn)	-86%
CCc1ccc(OCC2c3cc(OC)c(OC)cc3CCN2C(=O)c2ccc(S(=O)(=O)N3CCCC3)cc2)cc1 (stereo not drawn)	11µM*
Cc1cc(-c2ccc(C)c(S(=O)(=O)NC3CCCCC3)c2)on1	i
COc1cc(NC(=O)Cn2c(N3CCc4ccccc4C3)nc(C)cc2=O)cc(OC)c1OC	-23%
Cc1cccc(C(=O)N2CCC(c3noc(CO)n3)C2)c1 (stereo not drawn)	1%
CCCCN(CC)C(=O)Cn1ccn2nc3c(c2c1=O)CCCC3	i
Cc1cc(Nc2ccc(F)cc2)nc(-n2nc(C)cc2C)n1	11µM*
COCCN1C(=O)c2ccccc2C(C(=O)Nc2nnc(C3CC3)s2)C12CCCCC2 (stereo not drawn)	7.9µM*
CC(=O)N1CCCN(C(=O)CC(c2cccc(O)c2)c2cccc(Cl)c2)CC1 (stereo not drawn)	0%
Cc1oc2c(c1C(=O)NCCN(C)C)CN(CCc1ccccc1)CC2	-11%
CCC(=O)N1CCc2cc(Br)cc(S(=O)(=O)NCc3ccccc3)c21	i
Cc1ccc(S(N)(=O)=O)cc1C(=O)N[C@H]1[C@H]2CCO[C@H]2[C@@H]1N1CCCC1	-3%
O=C(NCc1cccc(F)c1)c1cc2c(s1)CCN(C(=O)c1ccccc1)C2	-20%
CN(C)c1nc2c(c(=O)[nH]1)CCN(Cc1ccc(F)cc1)CC2	53%[5.79 µM]
CCCn1c(C)cnc1CC1CCCN(S(C)(=O)=O)C1 (stereo not drawn)	-4%
Cc1ccc2oc3c(c(=O)c2c1)C(c1ccc(O)cc1)N(CCCN(C)C)C3=O (stereo not drawn)	27%
COc1ccc(N2CCN(C3CCCN(CC(N)=O)C3)CC2)cc1 (stereo not drawn)	-13%
Cc1ccccc1NC(=O)CSc1nc2ccc(NC(=O)c3ccco3)cc2s1	11µM*
Cc1ccc(NC(=O)CN2C(=O)c3ccccc3Sc3ccc(C(=O)N4CCOCC4)cc32)cc1C	-25%
O=c1[nH]c(C2CCCN(Cc3cccc(-c4cccs4)c3)C2)nc2ccc(F)cc12 (stereo not drawn)	8.9µM*!
COCC1CN(C(C)=O)CC12CCN(Cc1ccc(Cl)cc1)CC2 (stereo not drawn)	10%
CN1CCC(OC2CCN(S(=O)(=O)c3ccccc3F)CC2)CC1	i
CN1CC(=O)N(C2CCNC2)Cc2c(NCCCN3CCCCC3)ncnc21 (stereo not drawn)	6%
CC(=O)c1cccc(NC(=O)CCCSc2nc(-c3ccco3)cc(C(F)(F)F)n2)c1	3%
O=C1NC2CCCCC2=C1CC(=O)N1CCc2ccccc21 (stereo not drawn)	-30%
SMILES	Pf Dd2 growth
COCCN1C(=O)CO[C@H]2CN(Cc3cnc4ccccc4c3)C[C@H]21	-13%[44.1 µM]
CN1CCN(Cc2nc(C3(O)CCN(CC4CC4)CC3)cs2)CC1	17%[44.1 µM]
CCOc1cc(CNc2ccc(O)cc2)cc(Cl)c1OCc1ccccc1	13µM*
O=C(c1ccc(F)cn1)N1CC(F)(F)C[C@H]1c1nc(C2CC2)no1	-1%
COc1ccc2nc([C@H]3CCN(Cc4ccncc4)C3)[nH]c2c1	i
CCOC(=O)c1ccc(NC(=O)c2cn(-c3ccccc3)nc2-c2ccc(Br)cc2)cc1	1%
COCCOC(=O)C1=C(C)N=C2SC=C(CC(=O)NC3CC3)N2C1c1ccc(C)cc1C (stereo not drawn)	i
CCS(=O)(=O)N1C[C@@H]2C(=O)N(CCC3CCN(C(C)C)CC3)C(=O)[C@@H]2C1	19%
OCC1CN(C2CCC2)CC12CCN(Cc1ccc(F)cc1)CC2 (stereo not drawn)	13µM*
Cc1ccc(Cl)cc1N1CCN(C(c2ccc(F)cc2)c2nnc(-c3ccccc3)o2)CC1 (stereo not drawn)	7.9µM*
CC(=O)c1ccc(NC(=O)O[C@@H]2CO[C@H]3[C@@H]2OC[C@@H]3n2nnnc2-c2ccc(CN3CCOCC3)cc2)cc1	i
CCn1c(CN2CCOCC2)nc2cc(NC(=O)c3cc(OC)c(OC)c(OC)c3)ccc21	-16%
CCOC1CCOC2(CCN(C(=O)c3ccco3)CC2)C1 (stereo not drawn)	26%
O=C1NCCOCCN(S(=O)(=O)c2ccccc2)[C@H]2CCC[C@@H]12	20%
C[C@H]1[C@@H]2[C@@H](O)C([C@H](C)C(=O)NCCN3CCOCC3)CC[C@@]2(C)CC[C@@H]1NC(=O)CC(C)(C)C (stereo partly drawn)	-2%
COC[C@H]1C[C@@H](NCC(C)C)[C@H](O)[C@@H]1O	13%[44.1 µM]
CC(=O)NC1(C)CCN(Cc2ccc(-c3ccccc3OCc3ccccc3)cc2)C1 (stereo not drawn)	13µM*
COCC(=O)NC[C@H]1O[C@H](Cc2cc(-c3ccc(OC)cc3)on2)CC[C@@H]1O	i
CCc1ccc(NC(=O)COc2ccc(-c3nnc4n3CCCC4)cc2)cc1	4µM*
CC1=C[C@@H](CN2CCOCC2)[C@H](C(C)C)C[C@H]1Cc1nnc(-c2ccncc2)o1	-12%[44.1 µM]
C[C@@H](NC(=O)C1=C[C@@H](NC(=O)c2cccs2)[C@@H](O)[C@H](O)C1)C(N)=O	i
Cc1ccc([S+](=O)([O-])N2CCC(c3nn(C)c(=O)[nH]3)CC2)cc1	-4%
